From publication PMC11062922 (Nature Chemical Biology, 2023)
Read-outs that look alike come from different tables or passages of the source.

What was measured:
Set-up in all cases: species or system human, MV4-11 + K-562 + COLO205 + SK-N-BE2 + OVCAR-8
[1] = system: ADRBK1; conditions: read-out: apparent Kd, n = 1
[2] = system: COX5A; conditions: read-out: apparent Kd, n = 1
[3] = system: EPHA7; conditions: read-out: apparent Kd; compound concentrations:100 nM and 1000 nM (sheet 'Samples'); n = 1
[4] = system: PIK3CB; conditions: read-out: apparent Kd; compound concentrations:100 nM and 1000 nM (sheet 'Samples'); n = 1
[5] = system: ADK; conditions: read-out: apparent Kd; compound concentrations: 100 nM and 1000 nM (sheet 'Samples'), CATDS: 0.22973332446561601; n = 1
[6] = system: MAP2K2; conditions: read-out: apparent Kd, compound concentrations: 100 nM and 1000 nM (sheet 'Samples'), n = 1
[7] = system: NQO1; conditions: read-out: apparent Kd, compound concentrations: 100 nM and 1000 nM (sheet 'Samples'), n = 1
[8] = system: RAN; conditions: read-out: apparent Kd; compound concentrations: 100 nM and 1000 nM (sheet 'Samples'), CATDS: 0.206069741930102; n = 1
[9] = system: AKT1; conditions: read-out: apparent Kd; compound concentrations: 100 nM and 1000 nM (sheet 'Samples'), CATDS: 9.2646573747736397E-2; n = 1
[10] = system: AKT2; conditions: read-out: apparent Kd; compound concentrations: 100 nM and 1000 nM (sheet 'Samples'), CATDS: 0.116273813691737; n = 1
[11] = system: AKT3; conditions: read-out: apparent Kd; compound concentrations: 100 nM and 1000 nM (sheet 'Samples'), CATDS: 9.8238280231453798E-2; n = 1
[12] = system: MAP2K1; conditions: read-out: apparent Kd; compound concentrations: 100 nM and 1000 nM (sheet 'Samples'), CATDS: 9.2730141301733807E-2; n = 1
[13] = system: MAP4K3; conditions: read-out: apparent Kd; compound concentrations: 100 nM and 1000 nM (sheet 'Samples'), CATDS: 0.10467989294056; n = 1
[14] = system: RIOK2; conditions: read-out: apparent Kd; compound concentrations: 100 nM and 1000 nM (sheet 'Samples'), CATDS: 0.103588865131405; n = 1
[15] = system: TP53RK; conditions: read-out: apparent Kd; compound concentrations: 100 nM and 1000 nM (sheet 'Samples'), CATDS: 8.4192999566122695E-2; n = 1
[16] = system: AURKA; conditions: read-out: apparent Kd; compound concentrations:100 nM and 1000 nM (sheet 'Samples'); n = 1
[17] = system: CDC42BPA; conditions: read-out: apparent Kd; compound concentrations:100 nM and 1000 nM (sheet 'Samples'); n = 1
[18] = system: CDC42BPB; conditions: read-out: apparent Kd; compound concentrations:100 nM and 1000 nM (sheet 'Samples'); n = 1
[19] = system: CDC42BPG; conditions: read-out: apparent Kd; compound concentrations:100 nM and 1000 nM (sheet 'Samples'); n = 1
[20] = system: CDK6; conditions: read-out: apparent Kd; compound concentrations:100 nM and 1000 nM (sheet 'Samples'); n = 1
[21] = system: CDKL5; conditions: read-out: apparent Kd; compound concentrations:100 nM and 1000 nM (sheet 'Samples'); n = 1
[22] = system: CHEK1; conditions: read-out: apparent Kd; compound concentrations:100 nM and 1000 nM (sheet 'Samples'); n = 1
[23] = system: CSNK1G1; conditions: read-out: apparent Kd; compound concentrations:100 nM and 1000 nM (sheet 'Samples'); n = 1
[24] = system: FN3KRP; conditions: read-out: apparent Kd; compound concentrations:100 nM and 1000 nM (sheet 'Samples'); n = 1
[25] = system: MTHFD1; conditions: read-out: apparent Kd; compound concentrations:100 nM and 1000 nM (sheet 'Samples'); n = 1
[26] = system: NUAK1; conditions: read-out: apparent Kd; compound concentrations:100 nM and 1000 nM (sheet 'Samples'); n = 1
[27] = system: NUAK2; conditions: read-out: apparent Kd; compound concentrations:100 nM and 1000 nM (sheet 'Samples'); n = 1
[28] = system: PDXK; conditions: read-out: apparent Kd; compound concentrations:100 nM and 1000 nM (sheet 'Samples'); n = 1
[29] = system: PKN1; conditions: read-out: apparent Kd; compound concentrations:100 nM and 1000 nM (sheet 'Samples'); n = 1
[30] = system: PKN2; conditions: read-out: apparent Kd; compound concentrations:100 nM and 1000 nM (sheet 'Samples'); n = 1
[31] = system: PRKAA1; conditions: read-out: apparent Kd; compound concentrations:100 nM and 1000 nM (sheet 'Samples'); n = 1
[32] = system: PRKACA; conditions: read-out: apparent Kd; compound concentrations: 100 nM and 1000 nM (sheet 'Samples'), CATDS: 9.7859849759824202E-2; n = 1
[33] = system: PRKACB; conditions: read-out: apparent Kd; compound concentrations:100 nM and 1000 nM (sheet 'Samples'); n = 1
[34] = system: PRKAG1; conditions: read-out: apparent Kd; compound concentrations:100 nM and 1000 nM (sheet 'Samples'); n = 1
[35] = system: PRKAG2; conditions: read-out: apparent Kd; compound concentrations:100 nM and 1000 nM (sheet 'Samples'); n = 1
[36] = system: PRKCA; conditions: read-out: apparent Kd; compound concentrations:100 nM and 1000 nM (sheet 'Samples'); n = 1
[37] = system: PRKCB; conditions: read-out: apparent Kd; compound concentrations:100 nM and 1000 nM (sheet 'Samples'); n = 1
[38] = system: PRKCD; conditions: read-out: apparent Kd; compound concentrations:100 nM and 1000 nM (sheet 'Samples'); n = 1
[39] = system: PRKCQ; conditions: read-out: apparent Kd; compound concentrations:100 nM and 1000 nM (sheet 'Samples'); n = 1
[40] = system: PRKG1; conditions: read-out: apparent Kd; compound concentrations:100 nM and 1000 nM (sheet 'Samples'); n = 1
[41] = system: PRKX;PRKY; conditions: read-out: apparent Kd; compound concentrations:100 nM and 1000 nM (sheet 'Samples'); n = 1
[42] = system: ROCK1; conditions: read-out: apparent Kd; compound concentrations:100 nM and 1000 nM (sheet 'Samples'); n = 1
[43] = system: ROCK2; conditions: read-out: apparent Kd; compound concentrations:100 nM and 1000 nM (sheet 'Samples'); n = 1
[44] = system: RPS6KA5; conditions: read-out: apparent Kd; compound concentrations:100 nM and 1000 nM (sheet 'Samples'); n = 1
[45] = system: RPS6KB1; conditions: read-out: apparent Kd; compound concentrations:100 nM and 1000 nM (sheet 'Samples'); n = 1
[46] = compound concentrations: 100 nM and 1000 nM (sheet 'Samples'), CATDS: 1
[47] = compound concentrations:100 nM and 1000 nM (sheet 'Samples')

Work on COc1cc(Nc2ncc3c(C)nc(-c4cccc(C(F)(F)F)c4)n3n2)cc(OC)c1OC [GW837331X] yielded a potency estimated from few doses [1, 46] of 2010 nM.
Work on O=c1cc(N2CCOCC2)nc2n(Cc3ccccc3F)ccn12 [GSK2297428A] yielded a potency estimated from few doses [1, 47] of 1690 nM, a potency estimated from few doses [2, 47] of 1300 nM and a potency estimated from few doses [3] of 1660 nM. For the same compound, the potency estimated from few doses [4] was 385 nM.
Work on Nc1cccc(-c2ccc3c(N)n[nH]c3c2)n1 [GSK2192730A] yielded a potency estimated from few doses [1, 46] of 1750 nM.
COc1ccc(Nc2nccc(NCCNC(=O)Nc3ccccc3F)n2)cc1 [GSK1379901A] showed a potency estimated from few doses [5] of 1220 nM, a potency estimated from few doses ([2]; compound concentrations: 100 nM and 1000 nM (sheet 'Samples'), CATDS: 0.19729380709152999) of 1630 nM and a potency estimated from few doses ([6]; CATDS: 0.19454488197691899) of 1680 nM. It also gave a potency estimated from few doses ([7]; CATDS: 0.179031281586436) of 2010 nM and a potency estimated from few doses [8] of 1490 nM.
Compound N#Cc1c(NC(=O)c2cccc3ccccc23)sc2c1CCCC2 [GW620972X] has a potency estimated from few doses ([1]; compound concentrations: 100 nM and 1000 nM (sheet 'Samples'), CATDS: 9.9298321917506205E-2) of 1570 nM, a potency estimated from few doses [9] of 1820 nM and a potency estimated from few doses [10] of 1170 nM. The potency estimated from few doses [11] was 1610 nM, the potency estimated from few doses [12] was 1820 nM and the potency estimated from few doses ([6]; CATDS: 9.7397505320664393E-2) was 1640 nM. The potency estimated from few doses [13] was 1420 nM, the potency estimated from few doses ([7]; CATDS: 0.121643058614981) was 1080 nM and the potency estimated from few doses [14] was 1440 nM. It also gave a potency estimated from few doses [15] of 2270 nM.
For COc1ccc(O)c(C(=O)c2ccc(C(=O)O[C@@H]3CCCNC[C@H]3NC(=O)c3ccncc3)cc2)c1F.Cl [RO0480500-002], the potency estimated from few doses [1, 47] was 119 nM, the potency estimated from few doses [16] was 693 nM and the potency estimated from few doses [17] was 413 nM. It also gave a potency estimated from few doses [18] of 51.3 nM, a potency estimated from few doses [19] of 630 nM and a potency estimated from few doses [20] of 2090 nM. For the same compound, the potency estimated from few doses [21] was 237 nM, the potency estimated from few doses [22] was 26.5 nM and the potency estimated from few doses [23] was 2260 nM. For the same compound, the potency estimated from few doses [24] was 764 nM, the potency estimated from few doses [25] was 1020 nM and the potency estimated from few doses [26] was 16.5 nM. The potency estimated from few doses [27] was 150 nM, the potency estimated from few doses [28] was 1410 nM and the potency estimated from few doses [29] was 116 nM. For the same compound, the potency estimated from few doses [30] was 241 nM, the potency estimated from few doses [31] was 485 nM and the potency estimated from few doses [32] was 12.8 nM. It also gave a potency estimated from few doses [33] of 21.1 nM, a potency estimated from few doses [34] of 1510 nM and a potency estimated from few doses [35] of 75 nM. The potency estimated from few doses [36] was 227 nM, the potency estimated from few doses [37] was 506 nM and the potency estimated from few doses [38] was 25.7 nM. The potency estimated from few doses [39] was 769 nM, the potency estimated from few doses [40] was 4.47 nM and the potency estimated from few doses [41] was 40.2 nM. It also gave a potency estimated from few doses [42] of 19.2 nM, a potency estimated from few doses [43] of 19.1 nM and a potency estimated from few doses [44] of 75 nM. It also gave a potency estimated from few doses [45] of 38.6 nM.
